Reference: PubChem BioAssay AID1159580 (chemical genetic matrix, 2015)
Values joined by “and” are separate entries in the source; they are usually repeats but may differ in a detail not shown here. Equal entries are not always repeated. Screen size: about 5,500 compounds; about 2,000 (36%) were called active. About 18% were inconclusive and are not listed. No stated cut-off is given here; in the data, active means normalized growth mostly below about 0.91 (no sharp cut-off); inconclusive means no clear call, values can overlap the other calls; inactive means mostly above about 0.92. The list shows a part of the results.

Assay: chemical genetic growth profiling, strain panel (AID 1159580);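 further: tested at 20 µM; growth read once vehicle control cultures reached saturation at 30 °C; 1 = growth at the plate median or of vehicle wells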
Conditions: S. cerevisiae deletion strains, growth OD

Measured: normalized growth

CCCCNC(=O)NS(=O)(=O)c1ccc(C)cc1
inactive: locus YAL013W, strain DEP1, stronger effect = lower value 0.995 | locus YAL021C, strain ccr4, stronger effect = lower value 1.02 | locus YAL026C, strain drs2, stronger effect = lower value 1.01 | locus YAL030W, strain snc1, stronger effect = lower value 1.02 | locus YAL040C, strain CLN3, stronger effect = lower value 0.997 | locus YBL061C, strain skt5, stronger effect = lower value 1.01 | locus YBR009C, strain hhf1, stronger effect = lower value 0.973 | locus YBR021W, strain FUR4, stronger effect = lower value 1.01 | locus YBR023C, strain chs3, stronger effect = lower value 1.02 | locus YBR171W, strain sec66, stronger effect = lower value 1.01 | locus YBR229C, strain ROT2, stronger effect = lower value 0.993 | locus YBR231C, strain swc5, stronger effect = lower value 1.01 | locus YBR279W, strain paf1, stronger effect = lower value 0.995 | locus YCL011C, strain gbp2, stronger effect = lower value 1 | locus YCL016C, strain dcc1, stronger effect = lower value 0.993 | locus YCL029C, strain bik1, stronger effect = lower value 0.979 | locus YCL061C, strain MRC1 (second series), stronger effect = lower value 1 | locus YCL061C, strain MRC1, stronger effect = lower value 1.01 | locus YCL069W, strain vba3, stronger effect = lower value 1.02 | locus YCR088W, strain abp1, stronger effect = lower value 1.02 | locus YDL005C, strain med2, stronger effect = lower value 1.01 | locus YDL035C, strain GPR1, stronger effect = lower value 0.989 | locus YDL040C, strain nat1, stronger effect = lower value 1.01 | locus YDL074C, strain BRE1, stronger effect = lower value 1.02 | locus YDL101C, strain DUN1, stronger effect = lower value 1.01 | locus YDL134C, strain PPH21, stronger effect = lower value 1 | locus YDL185W, strain tfp1, stronger effect = lower value 0.953 | locus YDL192W, strain arf1, stronger effect = lower value 0.97 | locus YDR001C, strain nth1, stronger effect = lower value 1.02 | locus YDR069C, strain doa4, stronger effect = lower value 1.02 | locus YDR101C, strain arx1, stronger effect = lower value 0.994 | locus YDR137W, strain rgp1, stronger effect = lower value 0.978 | locus YDR159W, strain sac3, stronger effect = lower value 0.93 | locus YDR162C, strain NBP2, stronger effect = lower value 0.974 | locus YDR195W, strain ref2 1.01 | locus YDR297W, strain sur2, stronger effect = lower value 1.01 | locus YDR318W, strain mcm21, stronger effect = lower value 0.978 | locus YDR334W, strain swr1, stronger effect = lower value 1.01 | locus YDR335W, strain msn5, stronger effect = lower value 1.01 | locus YDR363W, strain ESC2, stronger effect = lower value 1.01 | locus YDR388W, stronger effect = lower value 0.974 | locus YDR392W, strain spt3, stronger effect = lower value 0.927 | locus YDR502C, strain sam2, stronger effect = lower value 0.985 | locus YEL003W, strain gim4, stronger effect = lower value 1.02 | locus YEL037C, strain rad23, stronger effect = lower value 1.01 | locus YEL061C, strain CIN8 (second series), stronger effect = lower value 1.01 | locus YEL061C, strain CIN8, stronger effect = lower value 0.99 | locus YER002W, strain NOP16, stronger effect = lower value 1 | locus YER015W, strain faa2, stronger effect = lower value 1.01 | locus YER016W, strain bim1, stronger effect = lower value 0.988 | locus YER110C, stronger effect = lower value 0.982 | locus YER111C, strain swi4, stronger effect = lower value 1.02 | locus YER155C, strain BEM2 (second series), stronger effect = lower value 1.04 | locus YER155C, strain BEM2, stronger effect = lower value 0.985 | locus YER167W, strain BCK2, stronger effect = lower value 0.994 | locus YFR010W, strain ubp6, stronger effect = lower value 1.02 | locus YGL078C, strain dbp3, stronger effect = lower value 0.989 | locus YGL086W, strain mad1, stronger effect = lower value 1 | locus YGL167C, strain pmr1, stronger effect = lower value 1.01 | locus YGL173C, strain kem1, stronger effect = lower value 1.03 | locus YGL227W, strain vid30, stronger effect = lower value 1.01 | locus YGL240W, strain doc1, stronger effect = lower value 1.01 | locus YGL248W, strain PDE1, stronger effect = lower value 1 | locus YGL253W, strain hxk2, stronger effect = lower value 1 | locus YGR078C, strain PAC10, stronger effect = lower value 1.01 | locus YGR135W, strain pre9, stronger effect = lower value 0.986 | locus YGR252W, strain gcn5, stronger effect = lower value 1.21 | locus YHR013C, strain ard1, stronger effect = lower value 0.992 | locus YHR027C, strain rpn1, stronger effect = lower value 1 | locus YHR030C, strain SLT2, stronger effect = lower value 0.99 and 0.938 | locus YHR079C, strain IRE1 (second series), stronger effect = lower value 0.98 | locus YHR079C, strain IRE1, stronger effect = lower value 0.964 | locus YHR094C, strain hxt1, stronger effect = lower value 0.979 | locus YHR129C, strain ARP1, stronger effect = lower value 0.996 | locus YHR142W, strain chs7, stronger effect = lower value 1.02 | locus YHR200W, strain rpn10, stronger effect = lower value 0.985 | locus YIL066C, strain RNR3, stronger effect = lower value 0.988 | locus YIL073C, strain SPO22, stronger effect = lower value 0.831 | locus YIL125W, strain kgd1, stronger effect = lower value 0.962 | locus YIR030C, strain dcg1, stronger effect = lower value 0.982 | locus YJL092W, strain hpr5, stronger effect = lower value 1.01 | locus YJL095W, strain BCK1 (second series), stronger effect = lower value 1.02 | locus YJL095W, strain BCK1, stronger effect = lower value 1.01 and 0.954 | locus YJL115W, strain asf1, stronger effect = lower value 1 | locus YJL129C, strain trk1, stronger effect = lower value 1.01 | locus YJL134W, strain LCB3, stronger effect = lower value 0.99 | locus YJL154C, strain vps35, stronger effect = lower value 1.01 | locus YJL164C, strain tpk1, stronger effect = lower value 1 | locus YJL166W, strain qcr8, stronger effect = lower value 1.02 | locus YJL168C, strain set2, stronger effect = lower value 0.981 | locus YJL187C, strain SWE1 (second series), stronger effect = lower value 0.982 | locus YJL187C, strain SWE1, stronger effect = lower value 1.02 | locus YJR043C, strain POL32, stronger effect = lower value 1.02 | locus YJR066W, strain TOR1, stronger effect = lower value 0.92
